Assay in all cases: DAPPL (digital affinity profiling via proximity ligation, sequencing); 10 mM Tris-HCl pH 7.5, 50 mM NaCl, 1 mM DTT, 4% glycerol, room temperature, 30 min; GST-TFs on glutathione beads, 16-mer random dsDNA library, 0.1% formaldehyde crosslink after washing; high values mean tight binding
Assay [1] deals with T1, FEV (Homo sapiens, UniProt Q99581 1-238).
T1 sequence: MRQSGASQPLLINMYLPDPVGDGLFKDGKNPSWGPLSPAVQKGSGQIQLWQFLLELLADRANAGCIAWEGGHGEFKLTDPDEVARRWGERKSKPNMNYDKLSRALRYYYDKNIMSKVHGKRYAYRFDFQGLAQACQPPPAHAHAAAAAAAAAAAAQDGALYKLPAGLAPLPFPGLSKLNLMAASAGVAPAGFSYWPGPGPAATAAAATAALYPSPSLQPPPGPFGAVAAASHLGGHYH
The conditions noted are these: protein: recombinant; tags: N-terminal GST; dsDNA, one strand shown. The procedure, abridged: (§1)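 Yeast served to express human transcription factors as GST fusions, which were then captured on glutathione beads and labelled with DNA barcodes. Pooled with a tag-only sample, they were incubated with 200 nmole of a 16-mer random double-stranded DNA library for 30 min at room temperature in Tris/NaCl/DTT/glycerol buffer, washed, crosslinked with 0.1% formaldehyde, ligated by proximity, amplified by PCR and sequenced. Dividing each hexamer's read frequency for a factor by its frequency for the tag-only sample gives the binding signal.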

Assay [2] concerns the target ETV5 (Homo sapiens, UniProt P41161 1-510). The conditions noted are these: protein: recombinant; tags: N-terminal GST; dsDNA, one strand shown. The method, boiled down:
as §1

Assay [3] has as its target HSF1 (Homo sapiens, UniProt Q00613 1-529). The conditions noted are these: protein: recombinant; tags: N-terminal GST; chain copies: 3; dsDNA, one strand shown. The procedure, abridged: as §1
Assay [4] concerns the target T2, SPIC (Homo sapiens, UniProt Q8N5J4 1-248).
T2 sequence: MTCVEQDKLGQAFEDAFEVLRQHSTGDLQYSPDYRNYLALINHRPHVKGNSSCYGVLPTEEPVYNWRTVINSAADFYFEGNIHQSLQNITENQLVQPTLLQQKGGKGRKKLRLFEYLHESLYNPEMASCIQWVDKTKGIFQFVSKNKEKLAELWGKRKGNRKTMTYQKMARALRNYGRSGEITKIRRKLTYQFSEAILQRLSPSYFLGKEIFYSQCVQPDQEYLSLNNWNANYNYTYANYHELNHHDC
Particulars: protein: recombinant; tags: N-terminal GST; dsDNA, one strand shown. The procedure, abridged: as §1

In assay [5] the target is ELF4 (Homo sapiens, UniProt Q99607 1-663). The conditions noted are these: protein: recombinant; tags: N-terminal GST; dsDNA, one strand shown. The procedure, abridged:
as §1

Assay [6] has as its target T3, ELK4 (Homo sapiens, UniProt P28324-2 1-405).
T3 sequence: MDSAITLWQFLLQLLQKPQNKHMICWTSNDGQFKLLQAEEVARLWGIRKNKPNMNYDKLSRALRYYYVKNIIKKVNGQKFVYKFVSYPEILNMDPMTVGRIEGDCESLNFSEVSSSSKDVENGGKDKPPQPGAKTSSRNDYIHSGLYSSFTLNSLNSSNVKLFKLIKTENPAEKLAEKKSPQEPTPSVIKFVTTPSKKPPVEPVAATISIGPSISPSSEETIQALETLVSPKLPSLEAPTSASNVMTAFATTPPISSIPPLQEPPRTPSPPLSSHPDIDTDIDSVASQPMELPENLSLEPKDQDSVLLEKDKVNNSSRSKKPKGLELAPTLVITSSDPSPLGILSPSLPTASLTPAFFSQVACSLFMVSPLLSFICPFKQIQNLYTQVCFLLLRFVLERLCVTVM
Particulars: protein: recombinant; tags: N-terminal GST; dsDNA, one strand shown. The method, boiled down:
as §1

Assay [7] has as its target T4, ETV2 (Homo sapiens, UniProt O00321 1-342).
T4 sequence: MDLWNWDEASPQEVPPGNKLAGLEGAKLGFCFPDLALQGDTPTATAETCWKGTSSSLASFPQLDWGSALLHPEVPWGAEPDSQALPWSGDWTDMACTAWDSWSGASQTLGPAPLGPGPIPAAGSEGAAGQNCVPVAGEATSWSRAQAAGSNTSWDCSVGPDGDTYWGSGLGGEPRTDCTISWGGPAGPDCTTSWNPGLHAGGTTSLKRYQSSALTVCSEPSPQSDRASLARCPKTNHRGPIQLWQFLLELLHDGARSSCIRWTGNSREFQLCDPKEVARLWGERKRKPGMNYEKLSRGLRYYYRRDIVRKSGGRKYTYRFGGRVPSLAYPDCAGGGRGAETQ
The conditions noted are these: protein: recombinant; tags: N-terminal GST; dsDNA, one strand shown. The procedure, abridged: as §1

Assay [8] deals with T5, ELF3 (Homo sapiens, UniProt P78545 1-371).
T5 sequence: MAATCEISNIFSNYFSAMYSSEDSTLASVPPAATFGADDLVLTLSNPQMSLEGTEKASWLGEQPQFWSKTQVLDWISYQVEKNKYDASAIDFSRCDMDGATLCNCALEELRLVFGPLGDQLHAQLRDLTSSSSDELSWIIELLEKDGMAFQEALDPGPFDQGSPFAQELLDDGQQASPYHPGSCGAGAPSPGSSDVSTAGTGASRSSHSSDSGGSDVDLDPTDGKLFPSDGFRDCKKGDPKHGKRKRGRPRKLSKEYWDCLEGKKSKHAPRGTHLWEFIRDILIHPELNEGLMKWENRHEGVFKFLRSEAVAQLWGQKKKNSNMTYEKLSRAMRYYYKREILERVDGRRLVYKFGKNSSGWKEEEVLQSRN
The conditions noted are these: protein: recombinant; tags: N-terminal GST; dsDNA, one strand shown. The method, boiled down:
as §1

The target in assay [9] is CRX (Homo sapiens, UniProt O43186 1-299). The conditions noted are these: protein: recombinant; tags: N-terminal GST; dsDNA, one strand shown. The method, boiled down:
as §1

Assay [10] addresses ETV1 (Homo sapiens, UniProt P50549 1-477). The conditions noted are these: protein: recombinant; tags: N-terminal GST; dsDNA, one strand shown. The procedure, abridged: as §1
The target of assay [11] is T6, ERF (Homo sapiens, UniProt P50548 1-548).
T6 sequence: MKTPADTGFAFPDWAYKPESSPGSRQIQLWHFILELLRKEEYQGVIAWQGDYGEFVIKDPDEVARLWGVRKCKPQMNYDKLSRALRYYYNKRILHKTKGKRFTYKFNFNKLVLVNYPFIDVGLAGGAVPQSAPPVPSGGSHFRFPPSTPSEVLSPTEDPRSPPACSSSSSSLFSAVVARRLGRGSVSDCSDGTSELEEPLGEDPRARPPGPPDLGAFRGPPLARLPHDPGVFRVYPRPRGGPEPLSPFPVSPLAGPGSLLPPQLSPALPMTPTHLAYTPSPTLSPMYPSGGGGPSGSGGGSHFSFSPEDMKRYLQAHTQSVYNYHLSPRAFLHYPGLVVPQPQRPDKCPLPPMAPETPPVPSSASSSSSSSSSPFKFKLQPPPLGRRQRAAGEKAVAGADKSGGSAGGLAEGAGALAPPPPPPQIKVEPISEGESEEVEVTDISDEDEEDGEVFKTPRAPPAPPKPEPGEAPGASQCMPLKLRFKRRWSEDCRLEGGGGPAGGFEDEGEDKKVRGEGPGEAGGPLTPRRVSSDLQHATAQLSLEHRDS
Particulars: protein: recombinant; tags: N-terminal GST; dsDNA, one strand shown. The procedure, abridged: as §1

In assay [12] the target is T7, ETV3L (Homo sapiens, UniProt Q6ZN32 1-361).
T7 sequence: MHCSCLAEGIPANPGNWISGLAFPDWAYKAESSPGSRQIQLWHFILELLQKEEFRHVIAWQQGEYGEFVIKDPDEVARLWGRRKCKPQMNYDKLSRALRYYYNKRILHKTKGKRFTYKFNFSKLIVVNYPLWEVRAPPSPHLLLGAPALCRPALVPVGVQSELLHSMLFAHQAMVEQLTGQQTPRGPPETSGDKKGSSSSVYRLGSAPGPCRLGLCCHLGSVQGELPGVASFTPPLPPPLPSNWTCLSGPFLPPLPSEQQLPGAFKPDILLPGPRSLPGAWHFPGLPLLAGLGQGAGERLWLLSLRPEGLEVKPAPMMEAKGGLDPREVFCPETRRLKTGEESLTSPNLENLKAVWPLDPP
The conditions noted are these: protein: recombinant; tags: N-terminal GST; dsDNA, one strand shown. The procedure, abridged: as §1

The target in assay [13] is T8, ETS2 (Homo sapiens, UniProt P15036 1-469).
T8 sequence: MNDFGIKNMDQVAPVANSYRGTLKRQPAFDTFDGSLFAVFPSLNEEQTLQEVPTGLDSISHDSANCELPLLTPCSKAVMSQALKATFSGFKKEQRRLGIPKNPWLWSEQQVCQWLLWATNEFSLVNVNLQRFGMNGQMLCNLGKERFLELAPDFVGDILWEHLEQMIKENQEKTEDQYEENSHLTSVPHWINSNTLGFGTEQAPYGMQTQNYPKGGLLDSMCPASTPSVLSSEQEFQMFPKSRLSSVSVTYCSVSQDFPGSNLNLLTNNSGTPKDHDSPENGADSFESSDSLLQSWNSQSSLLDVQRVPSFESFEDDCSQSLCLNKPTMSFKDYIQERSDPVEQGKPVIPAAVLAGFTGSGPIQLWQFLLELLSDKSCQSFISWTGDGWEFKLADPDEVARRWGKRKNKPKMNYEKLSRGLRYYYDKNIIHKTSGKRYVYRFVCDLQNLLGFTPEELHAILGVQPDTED
Particulars: protein: recombinant; tags: N-terminal GST; dsDNA, one strand shown. The method, boiled down: as §1

Assay [14] deals with T9, SPDEF (Homo sapiens, UniProt O95238 1-335).
T9 sequence: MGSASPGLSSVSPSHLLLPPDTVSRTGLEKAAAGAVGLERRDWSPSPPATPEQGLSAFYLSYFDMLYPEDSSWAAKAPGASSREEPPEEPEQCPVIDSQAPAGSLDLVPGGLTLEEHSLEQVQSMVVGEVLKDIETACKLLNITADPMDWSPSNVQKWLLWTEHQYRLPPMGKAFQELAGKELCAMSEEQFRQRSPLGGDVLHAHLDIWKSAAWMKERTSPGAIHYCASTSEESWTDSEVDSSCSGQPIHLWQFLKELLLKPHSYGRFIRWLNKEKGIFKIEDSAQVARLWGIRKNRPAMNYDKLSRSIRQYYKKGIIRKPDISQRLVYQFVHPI
The conditions noted are these: protein: recombinant; tags: N-terminal GST; dsDNA, one strand shown. The method, boiled down: as §1

Assay [15] deals with T10, ETV7 (Homo sapiens, UniProt Q9Y603 1-341).
T10 sequence: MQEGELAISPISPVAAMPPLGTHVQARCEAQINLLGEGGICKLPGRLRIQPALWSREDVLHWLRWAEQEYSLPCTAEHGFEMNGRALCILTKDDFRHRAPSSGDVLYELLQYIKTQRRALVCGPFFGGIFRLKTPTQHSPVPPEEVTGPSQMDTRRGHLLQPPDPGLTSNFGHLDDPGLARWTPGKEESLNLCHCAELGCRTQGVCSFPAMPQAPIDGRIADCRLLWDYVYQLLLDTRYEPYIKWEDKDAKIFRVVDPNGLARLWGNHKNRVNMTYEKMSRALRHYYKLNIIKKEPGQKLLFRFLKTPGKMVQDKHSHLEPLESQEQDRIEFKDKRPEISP
Particulars: protein: recombinant; tags: N-terminal GST; dsDNA, one strand shown. The method, boiled down:
as §1

In assay [16] the target is T11, ELF5 (Homo sapiens, UniProt Q9UKW6-2 1-255).
T11 sequence: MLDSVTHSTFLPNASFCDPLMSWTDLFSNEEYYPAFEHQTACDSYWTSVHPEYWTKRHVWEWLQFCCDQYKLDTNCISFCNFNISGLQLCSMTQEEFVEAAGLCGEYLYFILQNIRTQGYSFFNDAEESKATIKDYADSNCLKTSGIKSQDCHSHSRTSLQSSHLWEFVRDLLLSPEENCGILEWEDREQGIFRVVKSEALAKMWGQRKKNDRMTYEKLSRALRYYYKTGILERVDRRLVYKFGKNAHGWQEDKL
Particulars: protein: recombinant; tags: N-terminal GST; dsDNA, one strand shown. The method, boiled down:
as §1

Assay [17] deals with T12, ETV3 (Homo sapiens, UniProt P41162-2 1-143).
T12 sequence: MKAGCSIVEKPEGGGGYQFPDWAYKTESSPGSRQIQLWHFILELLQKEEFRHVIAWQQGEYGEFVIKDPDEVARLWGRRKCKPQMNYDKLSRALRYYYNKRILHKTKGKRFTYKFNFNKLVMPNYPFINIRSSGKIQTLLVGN
Particulars: protein: recombinant; tags: N-terminal GST; dsDNA, one strand shown. The procedure, abridged:
as §1

The target of assay [18] is ETV6 (Homo sapiens, UniProt P41212 1-452). The conditions noted are these: protein: recombinant; tags: N-terminal GST; dsDNA, one strand shown. The method, boiled down: as §1
Sequence of ETV6 (P41212 whole entry): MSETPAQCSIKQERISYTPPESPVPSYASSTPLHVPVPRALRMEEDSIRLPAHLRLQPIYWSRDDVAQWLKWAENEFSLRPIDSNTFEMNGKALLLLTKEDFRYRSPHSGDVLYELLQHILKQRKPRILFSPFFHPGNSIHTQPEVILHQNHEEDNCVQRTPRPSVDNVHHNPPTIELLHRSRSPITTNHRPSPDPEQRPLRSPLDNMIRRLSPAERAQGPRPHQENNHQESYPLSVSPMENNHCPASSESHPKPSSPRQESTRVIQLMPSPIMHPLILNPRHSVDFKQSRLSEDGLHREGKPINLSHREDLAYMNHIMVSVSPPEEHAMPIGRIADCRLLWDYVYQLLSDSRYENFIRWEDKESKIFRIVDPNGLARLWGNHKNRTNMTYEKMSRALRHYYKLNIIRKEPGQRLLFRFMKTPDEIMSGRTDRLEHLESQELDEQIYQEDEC

Sequence of ETV5 (P41161 whole entry): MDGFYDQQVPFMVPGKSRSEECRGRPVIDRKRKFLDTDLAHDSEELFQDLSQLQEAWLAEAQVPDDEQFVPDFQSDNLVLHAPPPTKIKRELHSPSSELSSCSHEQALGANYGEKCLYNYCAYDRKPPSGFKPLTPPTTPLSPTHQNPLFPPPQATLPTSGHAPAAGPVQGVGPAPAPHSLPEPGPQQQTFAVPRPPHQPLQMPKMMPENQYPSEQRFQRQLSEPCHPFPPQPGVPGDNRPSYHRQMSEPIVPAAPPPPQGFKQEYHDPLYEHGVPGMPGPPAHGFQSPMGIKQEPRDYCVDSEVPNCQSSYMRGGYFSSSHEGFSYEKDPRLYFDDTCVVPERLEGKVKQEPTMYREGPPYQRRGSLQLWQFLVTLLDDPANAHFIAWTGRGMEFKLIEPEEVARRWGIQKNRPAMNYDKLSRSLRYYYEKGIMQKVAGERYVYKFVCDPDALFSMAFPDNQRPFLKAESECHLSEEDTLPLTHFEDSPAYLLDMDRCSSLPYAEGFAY
Sequence of ELF4 (Q99607 whole entry): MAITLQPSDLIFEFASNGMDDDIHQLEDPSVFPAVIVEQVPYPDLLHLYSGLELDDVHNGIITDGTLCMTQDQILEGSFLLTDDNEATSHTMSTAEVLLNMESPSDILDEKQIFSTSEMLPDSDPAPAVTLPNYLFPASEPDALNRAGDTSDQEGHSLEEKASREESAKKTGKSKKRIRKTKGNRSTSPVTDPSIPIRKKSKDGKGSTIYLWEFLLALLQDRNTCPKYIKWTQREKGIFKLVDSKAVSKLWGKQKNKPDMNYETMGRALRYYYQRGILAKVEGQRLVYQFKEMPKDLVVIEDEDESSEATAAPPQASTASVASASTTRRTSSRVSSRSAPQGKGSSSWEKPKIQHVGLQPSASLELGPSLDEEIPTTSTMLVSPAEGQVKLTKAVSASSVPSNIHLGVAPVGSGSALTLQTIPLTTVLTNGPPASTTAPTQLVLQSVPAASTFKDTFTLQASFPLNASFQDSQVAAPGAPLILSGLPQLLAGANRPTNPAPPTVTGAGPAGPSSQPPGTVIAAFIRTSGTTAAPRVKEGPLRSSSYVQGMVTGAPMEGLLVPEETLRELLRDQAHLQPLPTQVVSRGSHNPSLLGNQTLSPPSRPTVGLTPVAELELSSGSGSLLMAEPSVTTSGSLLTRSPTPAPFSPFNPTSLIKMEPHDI
Sequence of ETV1 (P50549 whole entry): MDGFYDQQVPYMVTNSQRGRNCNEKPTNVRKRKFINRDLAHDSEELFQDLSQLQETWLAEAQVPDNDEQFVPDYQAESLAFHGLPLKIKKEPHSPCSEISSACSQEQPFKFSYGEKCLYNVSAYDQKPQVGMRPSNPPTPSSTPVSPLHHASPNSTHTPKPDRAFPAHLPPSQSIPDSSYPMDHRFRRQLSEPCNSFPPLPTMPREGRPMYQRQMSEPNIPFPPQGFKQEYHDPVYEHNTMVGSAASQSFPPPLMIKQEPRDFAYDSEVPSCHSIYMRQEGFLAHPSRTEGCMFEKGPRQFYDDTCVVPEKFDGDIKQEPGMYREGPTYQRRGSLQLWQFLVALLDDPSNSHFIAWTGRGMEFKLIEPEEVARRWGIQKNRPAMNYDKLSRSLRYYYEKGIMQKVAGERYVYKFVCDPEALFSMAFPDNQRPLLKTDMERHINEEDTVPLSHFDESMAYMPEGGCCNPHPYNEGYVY
Sequence of HSF1 (Q00613 whole entry): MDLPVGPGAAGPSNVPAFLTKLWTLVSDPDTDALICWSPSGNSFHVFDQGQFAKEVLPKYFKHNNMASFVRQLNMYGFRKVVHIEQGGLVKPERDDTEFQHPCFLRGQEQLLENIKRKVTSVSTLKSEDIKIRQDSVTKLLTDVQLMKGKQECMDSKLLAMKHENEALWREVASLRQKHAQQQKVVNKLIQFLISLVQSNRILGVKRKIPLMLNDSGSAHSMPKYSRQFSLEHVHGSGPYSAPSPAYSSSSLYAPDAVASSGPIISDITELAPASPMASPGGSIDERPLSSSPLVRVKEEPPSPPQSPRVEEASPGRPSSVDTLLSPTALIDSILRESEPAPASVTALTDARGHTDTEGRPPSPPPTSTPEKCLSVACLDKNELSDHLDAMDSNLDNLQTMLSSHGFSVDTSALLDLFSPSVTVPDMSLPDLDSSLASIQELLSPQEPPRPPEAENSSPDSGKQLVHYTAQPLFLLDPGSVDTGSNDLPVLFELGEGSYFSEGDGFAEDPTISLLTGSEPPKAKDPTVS
Sequence of CRX (O43186 whole entry): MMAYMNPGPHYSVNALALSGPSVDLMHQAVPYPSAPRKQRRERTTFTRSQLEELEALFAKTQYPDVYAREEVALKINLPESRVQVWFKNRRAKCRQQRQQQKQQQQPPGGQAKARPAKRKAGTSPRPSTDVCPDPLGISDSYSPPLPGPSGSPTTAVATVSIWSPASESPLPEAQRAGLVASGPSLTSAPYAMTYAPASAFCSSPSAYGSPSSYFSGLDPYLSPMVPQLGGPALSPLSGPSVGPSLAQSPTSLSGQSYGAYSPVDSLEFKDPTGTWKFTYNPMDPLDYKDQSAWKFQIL

In the case of AACTCT, the binding signal in assay [1] is 1.31 fold enrichment (6-mer frequency, TF over GST control); in assay [2], 1.36 fold enrichment (6-mer frequency, TF over GST control); in assay [3], 1.4 fold enrichment (6-mer frequency, TF over GST control); in assay [4] it was 1.6 fold enrichment (6-mer frequency, TF over GST control); in [5] it was 1.36 fold enrichment (6-mer frequency, TF over GST control); in assay [6] it was 1.24 fold enrichment (6-mer frequency, TF over GST control). Further, the binding signal in assay [7] was 1.24 fold enrichment (6-mer frequency, TF over GST control); in assay [8], 1.44 fold enrichment (6-mer frequency, TF over GST control); in assay [9] it was 1.37 fold enrichment (6-mer frequency, TF over GST control); in assay [10], 1.36 fold enrichment (6-mer frequency, TF over GST control); in assay [11] it was 1.33 fold enrichment (6-mer frequency, TF over GST control); in [12], 1.27 fold enrichment (6-mer frequency, TF over GST control). Also, the binding signal in assay [13] is 1.32 fold enrichment (6-mer frequency, TF over GST control); in [14] it was 1.35 fold enrichment (6-mer frequency, TF over GST control); in assay [15], 1.24 fold enrichment (6-mer frequency, TF over GST control); in [16], 1.35 fold enrichment (6-mer frequency, TF over GST control); in [17], 1.34 fold enrichment (6-mer frequency, TF over GST control); in assay [18] it was 1.33 fold enrichment (6-mer frequency, TF over GST control).

The values are drawn from paper PMC7862700, “An all-to-all approach to the identification of sequence-specific readers for epigenetic DNA modifications on cytosine”.
